For one assay, the target named is Albumin (Bos taurus) (UniProt P02769). Nature of the assay: compounds binding labelled BSA control protein – biochemical, small-molecule microarray, Alexa647 label, 635/667 nm fluorescence, artefact control for SMM control protein annotation, profiling panel (AID 1118).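 Also: score merges 667 nm emission intensity and signal-to-noise per printed compound spot.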 To be noted: BSA-A647 binding, fluorescence 635 nm, higher = more signal.
A short description of assay [1]: probe aXIP binding to arrayed compounds – biochemical, NeuroSMM set, 635/667 nm fluorescence, primary screen (AID 1119).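 Also: probe is the protein aXip251-270 applied at 1 µg/mL to compound-printed slides; binding of probe to printed compounds measured as 667 nm fluorescence plus signal to noise.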 The following applies: small-molecule microarray, higher = more signal, called active from +8 up or from −8 down.
Assay [2] in a line: probe aNOTCH3 binding on compound microarray – biochemical, small-molecule microarray, 635/667 nm fluorescence, primary screen (AID 1120).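 Also: probe is a biotin-tagged antibody raised against NOTCH3 rather than NOTCH3 protein; score merges spot fluorescence near 667 nm with spot signal to noise.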 To be noted: higher = more signal.
Assay [3] in a line: probe aNOTCH2 binding on compound microarray – biochemical, small-molecule microarray, 635/667 nm fluorescence, primary screen (AID 1121).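 Also: score merges feature fluorescence read at 667 nm with its signal to noise.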 To be noted: higher = more signal.
Assay [4] concerns the target Carbonic anhydrase 2 (Homo sapiens) (UniProt P00918). The assay is described as follows: compounds binding carbonic anhydrase 2 – biochemical, small-molecule microarray, Alexa647-labelled CAII, profiling panel (AID 1122). To be noted: CAII-A647 binding fluorescence, higher = more signal.
A short description of assay [5]: COS7 lysate on small-molecule microarray, probe aHis, 635 nm (AID 1123).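 Also: z-score combines 667nm fluorescence intensity with signal-to-noise per printed compound spot.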 The following applies: COS7 cell lysate, fluorescence, higher = more signal.
Assay [6] is described as follows: probe aLAP1 signal on lysate-treated microarray – cell lysate, small-molecule microarray, COS7 lysate, primary screen (AID 1124).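 Also: lysate comes from COS7 cells expressing LAP1 and is applied at 0.3 µg/mL; score merges spot fluorescence near 667 nm with signal-to-noise over triplicate slides.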 To be noted: probe aLAP1, fluorescence, higher = more signal.
Another assay deals with Sam68 (KHDRBS1). The assay is described as follows: compounds binding KHDRBS1 protein – biochemical, small-molecule microarray, 635 nm fluorescence, primary screen (AID 1125).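 Also: score merges 667 nm channel intensity with signal to noise over triplicate slides.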 To be noted: higher = more signal.
The subject of assay [7] is Chordin-like protein 2 (CHRDL2). The assay is described as follows: compounds binding chordin-like 2 – biochemical, small-molecule microarray, 635 nm fluorescence, primary screen (AID 1126).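 Also: printed compound slides probed with Chrdl2 protein at 4 µg/mL for 1 h at 4 C; score merges 667 nm emission intensity with signal to noise over three replicate slides.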 The following applies: fluorescence 635 nm, higher = more signal.
The target in assay [8] is Concanavalin-A (Canavalia ensiformis) (UniProt P02866). The assay is described as follows: compounds binding concanavalin A lectin – biochemical, small-molecule microarray, Alexa647 label, 635 nm, artefact control for SMM control protein annotation, primary screen (AID 1127).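 Also: z combines 667 nm emission intensity with signal-to-noise across three replicate slides.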 The following applies: ConA-A647 binding fluorescence, higher = more signal.
Concanavalin-A (Canavalia ensiformis), sequence (P02866 whole entry, looked up): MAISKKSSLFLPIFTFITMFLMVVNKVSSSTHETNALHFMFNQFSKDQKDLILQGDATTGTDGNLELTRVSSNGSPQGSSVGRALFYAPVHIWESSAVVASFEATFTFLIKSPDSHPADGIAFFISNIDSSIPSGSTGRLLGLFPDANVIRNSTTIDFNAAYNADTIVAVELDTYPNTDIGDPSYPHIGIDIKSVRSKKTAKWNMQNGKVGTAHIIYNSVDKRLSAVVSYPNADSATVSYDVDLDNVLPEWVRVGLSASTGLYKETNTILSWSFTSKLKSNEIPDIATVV
The nature of assay [9]: compounds binding Alexa647 anti-His antibody – biochemical, small-molecule microarray, 635 nm fluorescence, artefact control for SMM control protein annotation, primary screen (AID 1128).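 Also: score merges feature fluorescence with signal-to-noise for each printed compound spot.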 To be noted: higher = more signal.
Assay [10] deals with Human papillomavirus type 1a E7 protein (residues 1-88). Nature of the assay: HPV1a E7 small-molecule binders, primary screen, biochemical, small-molecule microarray, residues 1-88, 635 nm (AID 1129). To be noted: small-molecule microarray binding, fluorescence 635 nm; higher = more signal.
Assay [11] has as its target Focal adhesion kinase 1 (Homo sapiens) (UniProt Q05397). The assay is described as follows: PTK2 protein binding on printed compound slides – biochemical, small-molecule microarray, 635/667 nm fluorescence, BSA, DTT, primary screen (AID 1130).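 Also: composite of spot emission at 667 nm and signal to noise over triplicate slides.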 To be noted: 635 nm fluorescence, higher = more signal.
For assay [12], the system named is Fibrinogen (Alexa647-labelled). The assay is described as follows: Alexa647-fibrinogen binding to printed small molecules – biochemical, small-molecule microarray, 635/667 nm fluorescence, artefact control for SMM control-protein annotation, profiling panel (AID 1131).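 Also: z-score merges 667 nm fluorescence with per-spot signal-to-noise over triplicate slides.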 The following applies: fibrinogen-A647 binding fluorescence, higher = more signal.
The target of assay [13] is Follistatin (Homo sapiens) (UniProt P19883). Nature of the assay: FST protein binding to printed compounds – biochemical, small-molecule microarray, 635/667 nm fluorescence, primary screen (AID 1132). The following applies: 635 nm fluorescence, higher = more signal.
Follistatin (Homo sapiens), sequence (P19883 whole entry, looked up): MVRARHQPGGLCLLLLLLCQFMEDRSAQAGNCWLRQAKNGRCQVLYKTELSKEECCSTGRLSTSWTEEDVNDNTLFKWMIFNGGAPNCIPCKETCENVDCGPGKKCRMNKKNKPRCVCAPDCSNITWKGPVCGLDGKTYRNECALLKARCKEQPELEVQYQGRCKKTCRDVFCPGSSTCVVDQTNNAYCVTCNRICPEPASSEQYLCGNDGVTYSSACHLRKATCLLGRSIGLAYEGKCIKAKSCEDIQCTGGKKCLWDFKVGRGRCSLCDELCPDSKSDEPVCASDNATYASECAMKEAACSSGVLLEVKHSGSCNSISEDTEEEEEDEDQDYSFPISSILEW
For assay [14], the target named is Fibroblast growth factor 2 (Homo sapiens) (UniProt P09038). Nature of the assay: basic fibroblast growth factor binding to printed compounds – biochemical, small-molecule microarray, 635/667 nm fluorescence, primary screen (AID 1133). The following applies: FGF2, fluorescence 635/667, higher = more signal.
Fibroblast growth factor 2 (Homo sapiens), sequence (P09038 whole entry, looked up): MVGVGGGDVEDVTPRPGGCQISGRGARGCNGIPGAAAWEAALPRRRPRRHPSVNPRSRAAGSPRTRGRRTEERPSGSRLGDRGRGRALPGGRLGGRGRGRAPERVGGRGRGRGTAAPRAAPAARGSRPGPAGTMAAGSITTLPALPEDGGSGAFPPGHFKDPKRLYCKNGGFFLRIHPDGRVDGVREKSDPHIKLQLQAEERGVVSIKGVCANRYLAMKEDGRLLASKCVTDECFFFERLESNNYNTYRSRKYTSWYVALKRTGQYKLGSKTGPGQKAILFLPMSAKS
Assay [15] in a line: JC-1 mitochondrial potential readout, lung cancer cells – cell-based, A549, JC-1 fluorescence, basal, 24 h, 100 nL, profiling panel (AID 1138).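 Also: A549 lung adenocarcinoma cells under basal conditions with no added stimulus; test concentration not given here.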 To be noted: higher = more signal.
The subject of the next assay is Lefty1. The assay is described as follows: Lefty1 protein binding to printed compounds – biochemical, small-molecule microarray, 635/667 nm fluorescence, primary screen (AID 1139). The following applies: fluorescence 635/667, higher = more signal.
In assay [16] the test system is wheat germ agglutinin (Triticum aestivum), Alexa647-labelled. Nature of the assay: Alexa647-WGA lectin binding to printed small molecules – biochemical, small-molecule microarray, 635/667 nm fluorescence, artefact control for SMM control-protein annotation, profiling panel (AID 1140).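 Also: score merges 667 nm feature emission with signal to noise over triplicate slides.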 To be noted: WGA-A647 binding, 635 nm fluorescence, higher = more signal.
Assay [17] concerns the target Luciferin 4-monooxygenase (Photinus pyralis) (UniProt P08659). The assay is described as follows: inhibition of purified Photinus pyralis luciferase – biochemical, luminescence, purified enzyme, 2006 set, primary screen (AID 1141).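 Also: cell-free assay with purified firefly luciferase at 100 ng per well in PBS; test concentration not given here.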 The following applies: purified firefly luciferase, SteadyGlo luminescence, 30 min; higher = more signal, called active from +8 up or from −8 down.

The source made the active and inactive calls.

Luciferin 4-monooxygenase (Photinus pyralis), sequence (P08659 whole entry, looked up): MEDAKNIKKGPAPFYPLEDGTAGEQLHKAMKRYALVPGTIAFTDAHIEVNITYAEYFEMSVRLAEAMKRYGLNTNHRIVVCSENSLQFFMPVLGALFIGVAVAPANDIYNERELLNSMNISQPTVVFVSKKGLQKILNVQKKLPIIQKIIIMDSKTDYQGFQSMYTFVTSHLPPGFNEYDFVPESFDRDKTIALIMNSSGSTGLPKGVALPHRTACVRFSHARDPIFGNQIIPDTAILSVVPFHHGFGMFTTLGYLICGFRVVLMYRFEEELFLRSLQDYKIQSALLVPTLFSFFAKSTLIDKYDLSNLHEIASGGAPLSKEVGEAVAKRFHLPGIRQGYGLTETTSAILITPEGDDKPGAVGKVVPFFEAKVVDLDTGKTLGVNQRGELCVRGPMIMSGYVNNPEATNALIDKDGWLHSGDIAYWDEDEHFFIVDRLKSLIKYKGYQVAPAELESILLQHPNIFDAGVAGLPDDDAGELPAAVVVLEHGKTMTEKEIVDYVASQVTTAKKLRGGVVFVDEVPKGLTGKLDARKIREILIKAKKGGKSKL
Focal adhesion kinase 1 (Homo sapiens), sequence (Q05397 whole entry, looked up): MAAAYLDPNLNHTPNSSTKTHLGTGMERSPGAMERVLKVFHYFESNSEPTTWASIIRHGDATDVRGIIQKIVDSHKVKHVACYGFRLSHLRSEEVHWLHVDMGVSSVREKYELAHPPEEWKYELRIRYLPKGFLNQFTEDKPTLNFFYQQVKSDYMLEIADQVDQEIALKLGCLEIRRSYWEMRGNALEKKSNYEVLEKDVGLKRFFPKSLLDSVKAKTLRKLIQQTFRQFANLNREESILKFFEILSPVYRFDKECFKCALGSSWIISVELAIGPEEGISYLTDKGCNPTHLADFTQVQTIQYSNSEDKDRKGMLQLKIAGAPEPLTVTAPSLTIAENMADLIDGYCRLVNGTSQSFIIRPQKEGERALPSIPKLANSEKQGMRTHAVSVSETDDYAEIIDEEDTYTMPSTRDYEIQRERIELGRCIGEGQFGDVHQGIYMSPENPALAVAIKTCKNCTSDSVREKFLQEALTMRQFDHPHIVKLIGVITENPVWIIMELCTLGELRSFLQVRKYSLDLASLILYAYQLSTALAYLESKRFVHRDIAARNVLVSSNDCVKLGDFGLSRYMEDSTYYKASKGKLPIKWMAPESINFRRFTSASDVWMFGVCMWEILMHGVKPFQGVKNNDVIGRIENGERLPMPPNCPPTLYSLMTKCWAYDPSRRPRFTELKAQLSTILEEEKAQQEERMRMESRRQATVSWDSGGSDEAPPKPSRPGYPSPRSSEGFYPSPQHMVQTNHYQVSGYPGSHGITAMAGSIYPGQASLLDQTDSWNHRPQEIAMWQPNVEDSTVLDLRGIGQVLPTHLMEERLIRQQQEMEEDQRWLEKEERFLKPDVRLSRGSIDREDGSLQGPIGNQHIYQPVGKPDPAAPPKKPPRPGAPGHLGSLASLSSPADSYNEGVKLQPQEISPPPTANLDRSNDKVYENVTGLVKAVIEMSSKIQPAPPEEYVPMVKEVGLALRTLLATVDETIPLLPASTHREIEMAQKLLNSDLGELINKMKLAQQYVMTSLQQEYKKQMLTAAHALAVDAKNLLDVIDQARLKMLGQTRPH
Albumin (Bos taurus), sequence (P02769 whole entry, looked up): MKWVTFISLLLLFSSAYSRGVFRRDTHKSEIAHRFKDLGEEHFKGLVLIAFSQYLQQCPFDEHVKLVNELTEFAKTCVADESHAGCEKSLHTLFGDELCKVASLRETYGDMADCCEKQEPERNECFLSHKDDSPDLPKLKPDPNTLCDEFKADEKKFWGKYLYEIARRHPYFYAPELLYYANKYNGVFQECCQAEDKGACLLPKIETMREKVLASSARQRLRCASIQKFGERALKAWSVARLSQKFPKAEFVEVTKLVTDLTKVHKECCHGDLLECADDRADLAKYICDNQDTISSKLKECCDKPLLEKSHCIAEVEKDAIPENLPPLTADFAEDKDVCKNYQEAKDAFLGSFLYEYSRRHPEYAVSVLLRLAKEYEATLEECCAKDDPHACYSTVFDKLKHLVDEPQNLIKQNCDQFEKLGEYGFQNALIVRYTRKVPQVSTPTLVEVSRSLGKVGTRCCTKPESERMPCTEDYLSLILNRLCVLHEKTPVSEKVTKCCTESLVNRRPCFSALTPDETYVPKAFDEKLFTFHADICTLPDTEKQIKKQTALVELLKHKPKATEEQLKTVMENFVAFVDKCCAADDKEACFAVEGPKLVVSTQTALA

As to `Cc1ccc(N2C(=O)c3ccccc3[C@@H](C(=O)NC3CC3)[C@@H]2c2ccc(CO)cc2)nc1`, the composite z-score is -0.301 with Albumin (Bos taurus); -0.481 in assay [2]; -0.165 in assay [3]; 0.677 in assay [4]; -0.663 in assay [5]; 0.653 in assay [6]. Besides, the composite z-score was -2.27 in the assay with Sam68 (KHDRBS1); -1.97 in [7]; -0.616 in assay [8]; 0.442 in assay [9]; -0.372 in [10]; -1.29 in assay [11]. Also, the composite z-score in assay [12] was -3.9; in [13], -0.71; in assay [14], 0.392; with Lefty1, -1.79; in assay [16], -0.0414. Further, the composite Z-score in assay [1] was -0.648 (inactive). Also, the results for the z-score in [15] and in assay [17] were -0.487 and 0.309 (inactive), respectively.

In the case of `C=CCN1C(=O)[C@@]2(CC=C)N=C(c3ccc(OCCCO)cc3)O[C@H]2c2ccccc21`, the composite z-score with Albumin (Bos taurus) came to 0.272; in [2] it was 0.323; in [3], 0.189; in assay [4], 0.614; in assay [5] it was 3.3; in assay [6], 1.05. Also, the composite z-score in the assay on Sam68 (KHDRBS1) came to 1.3; in assay [7], 1.33; in assay [8], 1.05; in assay [9] it was 2.12; in assay [10], 1.2; in [11], 0.743. Besides, the composite z-score in assay [12] was 0.576; in [13], 1.49; in [14] it was 1.76; with Lefty1, 1.17; in assay [16], 0.503. Moreover, the composite Z-score in [1] was 0.33 (inactive). In addition, the z-score in assay [15] was 2.66; in assay [17], -9.06 (active).

As to `CCOC(=O)C1=C[C@@H](C(C)(C)C)N(S(=O)(=O)c2ccc(C)cc2)[C@H]1c1ccc(F)cc1`, the composite z-score was 0.316 in the assay with Albumin (Bos taurus); 0.169 in assay [2]; -0.0254 in assay [3]; 0.287 in assay [4]; 1.61 in [5]; 0.397 in [6]. The composite z-score with Sam68 (KHDRBS1) was 1.29; in assay [7], 0.16; in assay [8], 0.819; in assay [9], 0.416; in assay [10], 1.21; in assay [11], -0.225. Moreover, the composite z-score in [12] was 0.939; in assay [13] it was 1.05; in assay [14], 0.553; in the assay on Lefty1, 0.96; in [16] it was 0.723. Besides, the composite Z-score in assay [1] was -0.171 (inactive). Besides, the z-score in [15] was 3.65; in assay [17], 1.53 (inactive).

Regarding `CCc1cccc(NC(=O)O[C@H]2[C@H](OC(=O)Nc3ccccc3-c3ccccc3)[C@@H](OC(=O)Nc3ccccc3-c3ccccc3)[C@@H](OC)O[C@@H]2CO)c1`, the composite z-score with Albumin (Bos taurus) is 0.81; in [2] it was 0.13; in assay [3], -0.0238; in [4], 0.704; in [5] it was 2.8; in assay [6], 0.219. Further, the composite z-score is 1.3 in the assay on Sam68 (KHDRBS1); -0.229 in assay [7]; 1.07 in [8]; 2.04 in [9]; 1.31 in assay [10]; 0.69 in assay [11]. Besides, the composite z-score in assay [12] is 1.02; in assay [13], 1.02; in [14] it was 0.179; with Lefty1, 0.345; in assay [16], 1.08. Moreover, in [1], the composite Z-score is 0.237 (inactive). Further, the results for the z-score in assay [15] and in assay [17] were -1.12 and 0.532 (inactive), respectively.

`O=C1[C@@]23C=C(Br)[C@H](C[C@@H]2CCOC3)[C@@]12CO2`: the composite z-score with Albumin (Bos taurus) was -0.169; in assay [2], 0.146; in assay [3], -0.162; in [4], -0.0433; in [5], -0.128; in assay [6], 0.522. The composite z-score is 0.166 in the assay on Sam68 (KHDRBS1); 0.518 in assay [7]; 0.311 in [8]; 0.477 in [9]; 0.235 in assay [10]; -0.176 in [11]. Also, the composite z-score in assay [12] was 0.332; in assay [13] it was 0.327; in assay [14], 0.469; in the assay with Lefty1 it was 0.406; in assay [16], 0.128. In addition, in assay [1], the composite Z-score was -0.775 (inactive). Further, the results for the z-score in assay [15] and in assay [17] were 1.23 and -0.54 (inactive), respectively.

For the molecule `CN1C(=O)C2C=CC(C(O)c3ccc([N+](=O)[O-])cc3)N(N3CCCCC3)C2C1=O` (stereo not given), the composite z-score with Albumin (Bos taurus) came out at 0.818; in assay [2], 0.246; in [3] it was 0.0791; in assay [4], 0.673; in [5], 1.55; in assay [6], 0.761. The composite z-score stood at 1.26 in the assay with Sam68 (KHDRBS1); 0.172 in assay [7]; 1.09 in [8]; 0.922 in assay [9]; 1.18 in assay [10]; 0.115 in [11]. In addition, the composite z-score is 0.938 in [12]; 1.12 in assay [13]; 0.651 in assay [14]; -0.0977 in the assay on Lefty1; 0.913 in assay [16]. In [1], the composite Z-score was -0.0829 (inactive). Also, the z-score in assay [15] is -0.39; in [17], -0.661 (inactive).

Source of the values: PubChem BioAssay.
